Laboratory results from PubChem BioAssay.
Measured potencies and affinities stand elsewhere. Results filed as inconclusive are left out. Active and inactive are the calls of the source.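 Rule for the calls, unless noted: active = a fitted half-maximal concentration no higher than twice the top valid tested dose, with signal falling as cells die; inconclusive = flat curve between -70% and -30%, or poor fit; inactive = the rest, including signal rising instead of falling.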

What was measured:
[1] = fungal growth arrest, C. neoformans – Alamar Blue, cherry-picks, dose response (AID 686998;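 active = falling signal with fitted half-maximal potency no higher than twice the top valid tested dose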)
[2] = viability loss in HepG2 hepatoma cells – cell-based, cherry-picks, set 2, cytotoxicity control, dose response (AID 687002;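 active = a dose-response fit showing signal loss, with half-maximal concentration no higher than twice the top tested dose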)
[3] = viability loss in HeLa cells – cell-based, ATP luminescence, cherry-pick samples, cytotoxicity control, dose response (AID 687004)

Measured: outcome

COCCNC(=O)C[C@@H]1C[C@H]2c3cc(NC(=O)C4CCOCC4)ccc3O[C@H]2[C@H](CO)O1
inactive: [1] | [2] | [3]

O=C(NC(=S)Nc1cccc(F)c1)c1cccc([N+](=O)[O-])c1
inactive: [1] | [2] | [3]

CCCC(C)(C)C(=O)N1CCC1(C)C(=O)Nc1ccc(C)cc1 (stereo not given)
inactive: [1] | [2] | [3]

CCC(=O)N(C)C[C@@H]1Oc2cc(C#CC(C)(C)O)ccc2S(=O)(=O)N([C@H](C)CO)C[C@H]1C
inactive: [1] | [2] | [3]

COCCN1C(=S)N[C@@H](c2ccccc2)C(C(=O)OC)=C1C
inactive: [1] | [2] | [3]

O=C(NCCN1CCCCC1)[C@@H]1N[C@@H]2c3ccc(-c4ccncc4)c(=O)n3C[C@@H]2[C@H]1CO
inactive: [1] | [2] | [3]

C[C@H](CO)N1C[C@H](C)[C@@H](CN(C)C(=O)c2ccncc2)OCCCC[C@H](C)Oc2ccc(NC(=O)Cc3ccccc3)cc2C1=O
inactive: [1] | [2] | [3]

CC(C)C#Cc1ccc([C@@H]2[C@H](CO)N3CCCCN(C(=O)c4ccc5c(c4)OCO5)C[C@@H]23)cc1
inactive: [1] | [2] | [3]

Cc1cccc(-c2ccc([C@H]3[C@H](CO)N4CCCCN(C(=O)c5ccc6c(c5)OCO6)C[C@@H]34)cc2)c1
inactive: [1] | [2] | [3]

C[C@H](CO)N1C[C@H](C)[C@H](CN(C)Cc2ccccc2)OCCCC[C@H](C)Oc2ccc(NS(=O)(=O)c3cccs3)cc2C1=O
inactive: [1] | [2] | [3]

C[C@@H]1CCCCO[C@@H](CN(C)C(=O)Nc2ccc3c(c2)OCO3)[C@@H](C)CN([C@H](C)CO)C(=O)c2cc(NC(=O)Nc3cccc4ccccc34)ccc2O1
inactive: [1] | [2] | [3]

COCC(=O)N(C)C[C@H]1Oc2ncc(-c3ccccc3F)cc2C(=O)N([C@@H](C)CO)C[C@H]1C
inactive: [1] | [2] | [3]

CCCC(=O)Nc1ccc2c(c1)C(=O)N(C)C[C@H](OC)[C@@H](C)CN(C(=O)c1cccnc1)[C@H](C)CO2
inactive: [1] | [2] | [3]

CNC[C@@H]1OCCCC[C@@H](C)Oc2ccc(NC(=O)Nc3ccc4c(c3)OCO4)cc2C(=O)N([C@H](C)CO)C[C@@H]1C
inactive: [1] | [2] | [3]

C[C@@H]1CCCCO[C@@H](CN(C)C(=O)Nc2cccc3ccccc23)[C@@H](C)CN([C@H](C)CO)C(=O)c2cc(NS(=O)(=O)c3ccccc3)ccc2O1
inactive: [1] | [2] | [3]

CO[C@H]1CN(C)C(=O)c2cc(NC(=O)C3CC3)ccc2OC[C@@H](C)N(Cc2cncnc2)C[C@H]1C
inactive: [1] | [2] | [3]

CC(C)CC#Cc1cnc2c(c1)C(=O)N([C@H](C)CO)C[C@H](C)[C@@H](CN(C)Cc1cccc(F)c1)O2
inactive: [1] | [2] | [3]

O=C(NCCN1CCCCC1)[C@H]1N[C@H]2c3ccc(-c4ccncc4)c(=O)n3C[C@H]2[C@@H]1CO
inactive: [1] | [2] | [3]

CC(C)CC#Cc1cnc2c(c1)C(=O)N([C@H](C)CO)C[C@H](C)[C@H](CN(C)C(=O)c1cccnc1)O2
inactive: [1] | [2] | [3]

CCCN1C[C@H](C)[C@@H](OC)CN(C)C(=O)c2cc(NC(=O)c3cccc(F)c3)ccc2OC[C@@H]1C
inactive: [1] | [2] | [3]

COc1ccc(NC(=O)N(C)C[C@@H]2OCCCC[C@@H](C)Oc3ccc(NC(=O)Nc4ccc5c(c4)OCO5)cc3C(=O)N([C@@H](C)CO)C[C@H]2C)cc1
inactive: [1] | [2] | [3]

CNC[C@@H]1OCCCC[C@@H](C)Oc2ccc(NS(=O)(=O)c3ccc(Cl)cc3)cc2C(=O)N([C@H](C)CO)C[C@H]1C
inactive: [1] | [2] | [3]

Cc1cccc(C)c1NC(=O)C1CCCN1C(=O)NCc1ccccc1 (stereo not given)
inactive: [1] | [2] | [3]

C[C@@H]1CCCCO[C@@H](CN(C)C(=O)CCCN(C)C)[C@@H](C)CN([C@H](C)CO)C(=O)c2cc(NC(=O)Cc3ccccc3)ccc2O1
inactive: [1] | [2] | [3]

C[C@@H]1CCCCO[C@H](CN(C)S(=O)(=O)c2cccs2)[C@@H](C)CN([C@@H](C)CO)C(=O)c2cc(NC(=O)CCC(F)(F)F)ccc2O1
inactive: [1] | [2] | [3]

CC(C)NC(=O)Nc1ccc2c(c1)CC(=O)N([C@@H](C)CO)C[C@@H](C)[C@H](CN(C)C(=O)Nc1ccc3c(c1)OCO3)O2
inactive: [1] | [2] | [3]

COc1cccc(NC(=O)N2C[C@H](O)COC[C@H]3O[C@@H](CC(=O)NCc4ccccc4F)CC[C@@H]32)c1
inactive: [1] | [2] | [3]

CC(C)NC(=O)N(C)C[C@H]1OCCCC[C@H](C)Oc2ccc(NC(=O)c3ccccc3)cc2C(=O)N([C@@H](C)CO)C[C@@H]1C
inactive: [1] | [2] | [3]

COc1ccc(S(=O)(=O)N[C@H]2C=C[C@H](CC(=O)N3CCC(Cc4ccccc4)CC3)O[C@@H]2CO)cc1
inactive: [1] | [2] | [3]

CO[C@@H]1CN(C)C(=O)c2cc(NS(=O)(=O)c3cccc(C)c3)ccc2OC[C@@H](C)NC[C@H]1C
inactive: [1] | [2] | [3]

C[C@@H]1CN([C@H](C)CO)S(=O)(=O)c2ccc(C#C[C@@H](C)O)cc2O[C@@H]1CN(C)Cc1ccncc1
inactive: [1] | [2] | [3]

Cc1cccc(C)c1NC(=O)CN(C)C(=O)C1CCCCC1
inactive: [1] | [2] | [3]

C[C@H](CO)N1C[C@H](C)[C@H](CN(C)C(=O)Nc2cccc3ccccc23)Oc2ccc(NC(=O)Cc3ccccc3)cc2CC1=O
inactive: [1] | [2] | [3]

CCCC(=O)N1CCC1(C)C(=O)Nc1ccc(C)cc1 (stereo not given)
inactive: [1] | [2] | [3]

CC(C)NC(=O)Nc1ccc2c(c1)C(=O)N([C@@H](C)CO)C[C@@H](C)[C@H](CN(C)C(=O)c1ccncc1)OCCCC[C@H](C)O2
inactive: [1] | [2] | [3]
